Records with an inconclusive call do not appear. Unmarked numbers belong to inactive results. The call rests on the fitted dose curve; in most records, active means well fitted activation curve with a large enough effect in the repeat runs; inconclusive means weak or mixed curves; inactive means no such curve, though single readings can be large or run the other way.
On the % scale 0 is the no-effect control and ±100 the full control effect.

The nature of this assay: qHTS assay for small molecules that induce genotoxicity in human embryonic kidney cells expressing luciferase-tagged ATAD5 (AID 651632). Further: nearly all actives have a fitted effect of over 15% in size. The conditions noted are these: HEK293T ATAD5-luciferase induction, 16 h; series mostly up to 83.3 µM; activation: at the top concentration. The source says:
U.S. Tox21 Program National Center for Advancing Translational Sciences [NCATS] NIH Chemical Genomics Center [NCGC] U.S. Environmental Protection Agency [EPA] National Institutes of Environmental Health Sciences [NIEHS] National Toxicology Program [NTP] U.S. Food and Drug Administration [FDA] Tox21 Assay Overview: As cancer cells divide rapidly and during every cell division they need to duplicate their genome by DNA replication. The failure to do so results in the cancer cell death. Based on this concept, many chemotherapeutic agents were developed but have limitations such as low efficacy and severe side effects etc. A new cell based assay was developed to find the compounds that effectively block DNA replication either by directly damaging DNA or by inhibiting other cellular mechanisms. Enhanced Level of Genome Instability Gene 1 (ELG1; human ATAD5) protein levels increase in response to various types of DNA damage. Using a luciferase reporter-gene tagged with ATAD5, a cell-based assay [developed by Kyungjae Myung, NHGRI, NIH] was used to measure the induction of ATAD5 in human embryonic kidney cells (HEK293T). So, increase in luciferase activity can be used to identify the compounds that cause genetic stress.
Tox21 Assay Protocol Summary: For genotoxicity screening, 2,000 cells in 5 uL/well were dispensed into white, solid-bottom 1536-well plates using a Multidrop Combi (Thermo Scientific) dispenser. Following transfer of 23 nL compound or DMSO vehicle by a pin tool, the plates were incubated 16 hr at 37C and 5% CO2. 5 ul Amplite (AAT Bioquest, Inc.) was then added to each plate and following 30 min incubation at room temperature, luciferase activity was quantified on a ViewLux CCD-based plate reader.
With `N=C(N)S(=O)O`, the “activation” value is 0.707%.
`CCCCCCCCCCCCCCBr`: the “activation” value was 2.15% [at 95.3 µM].
Next, `CC(=O)Nc1ccc(S(=O)(=O)Nc2cc(C)on2)cc1`: 4.19%; `O=C(c1ccccc1)c1cccc(O)c1`: -2.08% [at 95.3 µM].
Consider `CC(C)(C)C(=O)CCc1ccc(Cl)cc1`, for which the “activation” value is 1%.
As for `CC(=O)c1ccc2ccc3ccccc3c2c1`, the figure is 4.1%; as for `CCO/C=C1\N=C(c2ccccc2)OC1=O`, 2.71%; as for `N=C(N)N`, 1.25%.
As for `CCCC[O][Al]([O]CCCC)[O]CCCC`, the figure is 3.41%.
Next, `CC(=O)Nc1ccc(OCCOCCOc2ccc(NC(C)=O)cc2)cc1`: 3.35%; `C=CC(=O)CC`: -2.38% [at 95.3 µM].
Turning to `C[n+]1ccccc1/C=N/O`, the “activation” value is 1.81% [at 39.1 µM].
Consider `COC(=O)c1ccc(C(=O)O)cc1`, for which the “activation” value is 0.322%.
Consider `Cc1ccc2cccnc2c1`, for which the “activation” value was 1.43%.
Next, `CC(=O)OC/C=C(/C)CCC=C(C)C`: 1.58%; `CC/C=C/CCCCCCCCCCOC(C)=O`: 1.79%; `CCOC(=O)[C@H](CCc1ccccc1)N[C@H]1CS[C@H](c2cccs2)CN(CC(=O)O)C1=O`: 0.259%.
For `Cc1cc(C)c(C)c(C)c1`, the “activation” value was 3.26%.
As for `CCOC(=O)CC`, the figure is 4.56%; as for `CCCCNCC`, -0.917%; as for `Cc1cc(O)c(Cl)cc1C`, -0.339%.
Next, `C/C=C(\C)C=O`: 2.52% [at 95.3 µM]; `C=CCCCCCCCCOC(C)=O`: 1.09%; `CCc1ncc(C)[nH]1`: -1.84%.
As for `CCc1ccc(CC)cc1`, the figure is 2.88% [at 95.3 µM]; as for `CCCCCCC(O)CO` (stereo not given), 0.69%.
Turning to `COC(=O)/C=C(\C)CCC=C(C)C`, the “activation” value is 0.606%.
As for `O=S(=O)(O)c1cc(I)c(O)c2ncccc12`, the “activation” value was 3.31%.
Next, `CCCOc1ccc(C(=O)OCCN(CC)CC)cc1N`: 4.27%.
As to `CCO[Si](CC(C)C)(OCC)OCC`, the “activation” value is -1.68%.
For `Cc1ccc(OC(=O)CC(C)C)cc1`, the “activation” value was -1.23%.
For `CC(C)C(C)C`, the “activation” value is -2.92%.
`COc1cc(NS(=O)(=O)c2ccc(N)cc2)ncn1`: the “activation” value is -1.03% [at 39.1 µM].
Next, `Cc1ccc(Br)cc1`: -0.318%.
Turning to `O=C(O)Cc1c(Cl)ccc(Cl)c1Cl`, the “activation” value was 1.89%.
Next, `C[C@H]1COc2c(C3(N)CC3)c(F)cc3c(=O)c(C(=O)O)cn1c23`: 0.688%; `Cc1ccccc1OCC(=O)O`: 4.55%; `CC(C)=CCC/C(C)=C\C#N`: -1.67%.
In the case of `C[Si](C)(C)O[Si](O)(O)O`, the “activation” value was 2.9%.
Consider `C=CCCCCCCCCCCCCCC`, for which the “activation” value is 1.37% [at 39.1 µM].

For the origin of these results see PubChem BioAssay (Tox21).
